Screening data (PubChem BioAssay)
AMA1-RON2 inh – disrupts binding of P. falciparum AMA1 to RON2; AlphaScreen AMA1-biotinylated RON2 peptide binding; Potency, µM (series often up to 58.2 µM), for the others: at the highest dose activity change, negative = inhibition, actives largely listed as inhibitors; 0.2% of 360,000 active;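 further: 0% = vehicle wells and -100% = peptide control; nearly all actives have a fitted effect of over 45% in size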
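AMA1 (3D7) with his tag at 25 nM final met compounds first, then biotinylated RON2 peptide at 25 nM; detection used donor plus acceptor beads, 10 µg/mL apiece, read by AlphaScreen after 30 min at room temperature.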
Sm TGR block – blocks Schistosoma mansoni thioredoxin glutathione reductase; Q962Y6; purified TGR, DTNB reduction, TNB absorbance 405 nm; Potency, µM (series often up to 114 µM), inactives show top-dose activity change, negative = inhibition, usual class: inhibitors; 3% of 360,000 active; further: nearly all actives have a fitted effect of over 60% in size
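First, TGR (20 nM dispensed) and NADPH were mixed with compound. Second, a 15 min room-temperature incubation followed. Third, further NADPH and then DTNB were added to start the reaction. Finally, TNB absorbance was monitored kinetically.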
AmpC inh no detg – inhibitors of E. coli AmpC beta-lactamase without detergent; P00811; AmpC nitrocefin hydrolysis, absorbance 480 nm, 0.0001% Triton; Potency, µM (series often up to 57.1 µM), for inactives: top-dose activity change, negative = inhibition, actives largely listed as inhibitors; 0.52% of 330,000 active; AID 485341;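 further: plate controls were no compound for no effect and no enzyme for full effect; nearly all actives have a fitted effect of over 20% in size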
Target sequence (P00811 whole entry, looked up): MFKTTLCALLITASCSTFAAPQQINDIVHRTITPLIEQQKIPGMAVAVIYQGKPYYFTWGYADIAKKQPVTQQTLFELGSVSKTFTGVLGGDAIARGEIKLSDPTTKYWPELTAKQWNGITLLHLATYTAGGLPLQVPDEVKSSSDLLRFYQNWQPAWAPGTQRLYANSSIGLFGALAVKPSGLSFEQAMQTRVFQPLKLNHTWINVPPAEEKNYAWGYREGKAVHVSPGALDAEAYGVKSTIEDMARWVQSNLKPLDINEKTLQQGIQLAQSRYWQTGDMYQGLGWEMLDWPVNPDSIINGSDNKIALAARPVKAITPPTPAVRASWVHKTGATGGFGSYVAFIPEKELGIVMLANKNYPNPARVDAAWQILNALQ
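AmpC (5.3 nM in the dispensed reagent) in 20 mM phosphate pH 7.0 with 0.01% (detergent screen) or 0.0001% Triton X-100 was preincubated with compounds for 15 min at room temperature. Nitrocefin was then added from an 800 uM solution, and hydrolysis was followed at 480 nm.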
FMDV inh – antivirals against foot and mouth disease virus. FMDV antiviral cell-based qHTS. Potency, µM (highest dose often 57.9 µM), inactives show top-dose activity change, negative = inhibition, most hits filed as inhibitors. 1.2% of 410,000 active; calls by dose curve; tested in HEK293T cells; further: read-out not given here; nearly all actives have a fitted effect of over 45% in size
AmpC inh detg – blocks E. coli AmpC beta-lactamase in detergent assay. AmpC hydrolysis of nitrocefin, absorbance 480 nm, 0.01% Triton. P00811. Potency, µM (doses to about 114 µM), for inactives: at the highest dose activity change, negative = inhibition, usual class: inhibitors. 0.041% of 370,000 active;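 further: 0% = no-compound wells and -100% = no-enzyme wells; nearly all actives have a fitted effect of over 25% in size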
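AmpC (5.3 nM in the dispensed reagent) in 20 mM phosphate pH 7.0 with 0.01% (detergent screen) or 0.0001% Triton X-100 was preincubated with compounds for 15 min at room temperature. Nitrocefin was then added from an 800 uM solution, and hydrolysis was followed at 480 nm.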
Numbers without * were called inactive; ? = inconclusive; / = not tested or not shown; [ ] = another dose, or the depositor's remark. In the library only some 4.1% were active in any assay of this set; here they are far more common. Unless noted, the call rests on the fitted dose curve; in most records, active means well fitted curve in the direction sought with a large enough effect; inconclusive means small, poorly fitted or top-dose-only effect, or another doubt; inactive means no such curve, though single readings can be large; an effect the other way counts as inactive or inconclusive. Unless noted, on the % scale 0 is the no-effect control and ±100 the full control effect; potency means the concentration at half of the fitted maximal effect.

SMILES | AMA1-RON2 inh | Sm TGR block | AmpC inh no detg | FMDV inh | AmpC inh detg
CC(=O)c1ccc(NC(=O)c2cc3sccc3n2Cc2ccc(Cl)cc2)cc1 | / | 1.6% | / | -11.7% | 16.4%
Cc1nonc1C(=O)N/N=C/c1ccc([N+](=O)[O-])o1 | 18.7% | 44.7µM* | -18.8%[11.4 µM] | -20.4% | ?
Cc1c(O)c(O)cc2c1CC=C1[C@]3(C)CC[C@]4(C)CC[C@@](C)(C(=O)O)CC4[C@]3(C)CC[C@]12C (stereo not given in full) | / | / | / | 25.1µM* | /
COc1ccc(NC(=O)C2Cc3c(-c4ccc5c(c4)OCO5)ccnc3O2)cc1OC (stereo not given) | ? | / | / | 11.2µM* | /
COc1cc2c(cc1OC)CN(c1ccc([N+](=O)[O-])cc1C#N)CC2 | -23.2% | 3.6% | -13.7% | 31.6µM* | -16.5%
O=[N+]([O-])c1ccc(S(=O)(=O)NNC(=S)NCCc2ccccc2)cc1 | 113.9% | 1.78µM* | 75.1% | -8.6% | -1.4%
CC(=O)c1sc(NC(=O)CS(=O)(=O)c2ccc(F)cc2)nc1C | 1.6% | -0.9% | -28.5% | 31.7% | -13.7%
CCOc1ccc(N2C(=O)c3[nH]nc(-c4ccc(OC)cc4)c3C2c2cccs2)cc1 (stereo not given) | / | -2.3% | / | 39.8µM* | 1.0%
CC(C)c1nc(N2CCN(C(=O)c3ccco3)CC2)c(C#N)c2c1COC(C)(C)C2 | -11.9% | -12.8% | 74.7% | -19.8% | 0.6%
Oc1cncc(Cc2ccccc2)c1 | 7.2% | 31.6µM* | -1.3% | 1.2% | -9.7%
Cc1nnsc1-c1c(C(=O)Oc2ccccc2)c(C)nn1-c1ccccc1 | -1.6% | -7.6% | 5.1% | -22.5% | -4.0%
COc1ccccc1C(=O)NCCC(=O)N1CCN(S(=O)(=O)c2ccc(Cl)cc2)CC1 | -7.2% | -29.6% | 83.4% | -19.7% | 5.5%
CCN(CC)S(=O)(=O)c1cc(NC(=O)C2CCN(c3ncnc4sc(C)c(C)c34)CC2)ccc1Cl | -7.4% | 2.0% | -15.2% | 8.91µM* | -11.3%
O=C(N/N=C/C=C/c1ccccc1)c1cccnc1 | 98.5% | -1.3% | -19.8% | 4.1% | 1.3%
COC(=O)[C@@H]1CCCN1C(=O)c1cnn(-c2nccc(-c3cc(C)sc3C)n2)c1C1CC1 | / | / | / | 29.5% | /
CCCCCn1c(=O)[nH]c2cc(C(=O)Nc3ccc(OC)c(OC)c3)ccc2c1=O | / | -0.6% | / | 7.4% | -2.2%
Cc1ccc(S(=O)(=O)Nc2cccc(-c3ccc(N4CCCCCC4)nn3)c2)cc1 | -10.9% | 0.4% | 0.708µM* | 38.4% | -12.8%
Clc1ccccc1CN1CCN(/N=C/C=C/c2ccco2)CC1 | ? | 15.8µM* | 7.0% | 54.6% | -0.2%
CC(NC(=O)c1ccccc1Cl)C(=O)N1CCN(Cc2ccc3c(c2)OCO3)CC1 (stereo not given) | -1.0% | 14.1µM* | -3.3% | -9.8% | -0.6%
FC(F)(F)c1nc(N2CCCC2)ncc1-c1nnnn1-c1ccccc1 | 9.2% | -10.5% | -3.2% | 17.8µM* | ?
COC/C=C/C1=CC2=CC(=O)C(C)(OC(=O)c3cnc4ccccc4n3)C(=O)C2=CN1Cc1ccccc1 (stereo not given) | -27.5% | ? | 99.2% | 14.1µM* | -6.3%
COCCCn1c(SCC(=O)Nc2ccc(NC(=O)c3ccco3)c(OC)c2)nc2ccccc2c1=O | -13.8% | 39.8µM* | -17.2% | -29.5% | 4.6%
Cc1c(NC(=O)c2ccc(Br)o2)cccc1-c1nc2ccccc2o1 | / | 0.1% | / | -9.5% | 2.9%
CCOC(=O)C1CCN(C(c2cccc(F)c2)c2c(O)cc(C)n(CCOC)c2=O)CC1 (stereo not given) | / | 17.8µM* | / | -19.5% | 23.2%
Cc1cccc(N2C(=O)/C(=C/c3ccc(N4CCN(C)CC4)o3)C(=O)NC2=S)c1C | 0.0% | -25.1% | 2.6% | -17.2% | ?
SMILES | AMA1-RON2 inh | Sm TGR block | AmpC inh no detg | FMDV inh | AmpC inh detg
COc1ccc(OCCOc2cccc(C=C3C(=O)NC(=O)NC3=O)c2)cc1 | / | 11.2µM* | -25.4% | / | -13.6%
CC(C)c1nn2c(=O)cc(COC(=O)c3ccccc3NC(=O)c3cccc(Cl)c3)nc2s1 | / | 52.5% | / | 8.91µM* | 9.4%
O=C(NC1(C(F)(F)F)C(=O)Nc2c1c(=O)[nH]c(=O)n2-c1ccc(F)cc1)c1ccccc1 (stereo not given) | / | 7.4% | / | -6.7% | -3.8%
COc1cccc(NC(=O)c2cc3c(=O)n(C)c4ccccc4c3n2C)c1 | / | -4.2% | / | -14.8% | 9.3%
NNC(=O)c1cccc(COc2ccc(Br)cc2)c1 | 21.8% | 2.4% | -4.9% | -28.2% | 1.4%
COc1ccc2cc(CN(Cc3ccco3)C(c3nnnn3C3CCCCC3)C(C)C)c(=O)[nH]c2c1 (stereo not given) | 0.0% | ? | -20.9% | 15.8µM* | ?
COC/C=C/C1=CC2=CC(=O)C(C)(OC(=O)c3ccco3)C(=O)C2=CO1 (stereo not given) | / | 3.16µM* | 24.9% | / | -1.7%
COc1cccc(OCCOc2ccc(/C=C3/SC(=S)NC3=O)cc2)c1 | 22.8% | -3.0% | -58.8% | -23.7% | -0.9%
CSc1ccc(CCNC(=O)CCn2c(=O)c3cccn3c3cccnc32)cc1 | / | 9.5% | / | 8.9% | -2.3%
Cc1ccc2c(c1)NC(=O)C(CC(=O)NCCCN1CCCCC1)O2 (stereo not given) | -4.8% | 100µM* | 0.1% | -2.0% | ?
N#CC(C#N)=Cc1ccc(N2CCCC2)cc1 | 6.2% | -1.6% | -17.8% | -10.4% | 0.3%
CC(=O)N1c2ccc(S(=O)(=O)NCC3CCC(C(=O)Nc4ccc(C)c(C)c4)CC3)cc2CC1C (stereo not given) | / | -0.8% | / | 17.8µM* | -8.6%
Cc1c(C(=O)NCC(C)C)sc2ncnc(NCC3CCCO3)c12 (stereo not given) | / | / | / | 0.3% | /
Cc1nc(N2CCOCC2)c2c(C(=O)N3CCN(c4cccc(C)c4C)CC3)c(C)oc2n1 | / | 24.6% | / | -20.9% | 22.1%
CCC1CN(C(=O)N2CCC(C(=O)N(C)Cc3ccccc3)CC2)c2ccccc2O1 (stereo not given) | / | 1.9% | / | -16.8% | 0.5%
CCOC(=O)/C=c1\s/c(=C(\C#N)C(N)=O)n(-c2ccccc2)c1=O | 83.9% | 10µM* | -6.4% | ? | 3.3%
COc1cc(OC)cc(C(=O)NCc2ccc3[nH]c(C)cc3c2)c1 | -13.6% | ? | -41.6% | 9.9% | 4.3%
COC(=O)c1ccc(N2CCc3ccccc32)c([N+](=O)[O-])c1 | 12.6µM* | 15.0% | -23.8% | ? | -11.8%
COc1ccccc1N1CCN(Cc2ccc(O)c3ncccc23)CC1 | -96.3% | 50.1µM* | 7.8% | ? | 3.7%
COc1ccc(N2C(=O)[C@@H]3C[C@H]2CN3Cc2cccn2-c2nccs2)cc1Cl | / | / | / | 3.6% | /
O=C(CCS(=O)(=O)c1ccccc1Cl)NCc1ccc(F)cc1 | 11.5% | 31.6µM* | -4.4% | -17.9% | 8.5%
Cc1cc(NC(=O)c2ccco2)cc(-c2nc3cc(Cl)ccc3o2)c1O | / | -1.4% | / | -0.4% | 2.1%
O=C(c1ccc(S(=O)(=O)Cc2ccccc2Cl)c([N+](=O)[O-])c1)N1CCOCC1 | -8.6% | 11.2µM* | 1.5% | ? | ?
COc1ccc(N2CCN(C(=O)CCCn3c(=O)[nH]c4ccsc4c3=O)CC2)cc1 | -4.9% | -34.6% | -2.8% | -16.0% | -8.4%
